# Compound activity: PubChem, National Center for Advancing Translational Sciences (NCATS)
# An excerpt weighted towards active compounds, which were near 14% of everything screened.
# Cycloheximide cs = Cycloheximide Counterscreen for Small Molecule Inhibitors of Shiga Toxin | cell reporter, cycloheximide protein synthesis inhibition counterscreen | max response, % | actives 12% (n = 300,000); in the data active means max response mostly above about 13%, no sharp cut-off; inactive means mostly below about 14%; further: read at 38.3 µM for the half of the compounds with a filed dose; 0% is about no effect
# FBPA Giardia inh = qHTS Assay for Inhibitors of Fructose-1,6-bisphosphate Aldolase from Giardia Lamblia. A8B2U2. purified Giardia FBPA. Potency, µM (doses to about 59.6 µM), for inactives: top-dose activity, negative = inhibition, most hits filed as inhibitors. actives 0.71% (n = 290,000); further: potency means the concentration at half of the fitted maximal effect; on the % scale 0 is the no-effect control and ±100 the full control effect; nearly all actives have a fitted effect of over 55% in size
#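 Giardia FBPA (40 nM reagent) was preincubated 10 min at RT with compound (up to 57.5 uM final), then substrate plus GAPDH/TPI/NAD/arsenate coupling system with diaphorase/resazurin was added; resorufin fluorescence (525/598 nm) was read after 20 min.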
# Shiga toxin inh = A qHTS for Small Molecule Inhibitors of Shiga Toxin; Vero cells, Shiga toxin protein synthesis inhibition reporter; inhibition, % at 38.7 µM; actives 9.2% (n = 290,000); AID 2315, 2010; in the data active means inhibition mostly above about 28%, no sharp cut-off; inactive means mostly below about 43%; further: 0% is about no effect
# NS1 inh = qHTS Assay for Inhibitors of Influenza NS1 Protein Function. Potency, µM (doses to about 46.1 µM), inactives show top-dose activity, positive = more growth. actives 0.4% (n = 270,000). AID 2326, 2010; calls by dose curve; further: potency means the concentration at half of the fitted maximal effect; actives are rising curves; nearly all actives have a fitted effect of over 50% in size
#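 In this qHTS, NS1 from influenza A is expressed in budding yeast, where it slows growth. Cells are switched from glucose to 2% galactose medium (pH 6.0, -URA), treated with compound, and growth recovery is read at OD600.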
# LmPK inh = qHTS Assay for Inhibitors of Leishmania Mexicana Pyruvate Kinase (LmPK); actives 0.37% (n = 290,000); Q27686; purified LmPK, Kinase-Glo ATP luminescence, 1 h; AID 1721, 2009; Potency, µM (titrated, usually from 57.5 µM), for inactives: top-dose activity change, negative = inhibition, usual class: inhibitors; further: potency means the concentration at half of the fitted maximal effect; on the % scale 0 is the no-effect control and ±100 the full control effect
# Target sequence (Q27686 whole entry, looked up): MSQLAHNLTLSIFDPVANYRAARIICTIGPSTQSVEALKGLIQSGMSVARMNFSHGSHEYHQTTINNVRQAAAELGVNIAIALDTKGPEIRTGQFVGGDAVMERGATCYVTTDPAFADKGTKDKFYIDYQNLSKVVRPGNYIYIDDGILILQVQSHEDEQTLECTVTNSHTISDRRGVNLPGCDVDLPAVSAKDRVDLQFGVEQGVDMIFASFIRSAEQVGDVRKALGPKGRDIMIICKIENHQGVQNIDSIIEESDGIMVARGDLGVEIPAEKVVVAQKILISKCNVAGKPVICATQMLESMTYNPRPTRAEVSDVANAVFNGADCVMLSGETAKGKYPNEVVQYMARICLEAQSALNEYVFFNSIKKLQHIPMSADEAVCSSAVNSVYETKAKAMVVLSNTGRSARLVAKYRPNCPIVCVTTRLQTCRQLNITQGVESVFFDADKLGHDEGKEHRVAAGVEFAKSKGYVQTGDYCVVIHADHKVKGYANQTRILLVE
#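 Purified LmPK (0.1 nM) with 0.5 mM PEP and 0.1 mM ADP in imidazole buffer pH 7.2 with MgCl2/KCl, 1 h at room temperature. ATP formed was read by luciferase luminescence and normalized to no-enzyme and uninhibited controls.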
# * marks the source's active call; other numbers are inactive results; i = inactive; ? = inconclusive; nt = not tested or not shown; + = active, no number. Unless noted, the call rests on the fitted dose curve; in most records, active means well fitted curve in the direction sought with a large enough effect; inconclusive means small, poorly fitted or top-dose-only effect, or another doubt; inactive means no such curve, though single readings can be large; an effect the other way counts as inactive or inconclusive.
SMILES,Cycloheximide cs,FBPA Giardia inh,Shiga toxin inh,NS1 inh,LmPK inh
COc1cccc(/C=N/Nc2c(Cl)cncc2Cl)c1O,32*,-9%,84*,-49%,-2%
CC1(C)NC(=O)N(CCOCCOc2cccc(Oc3ccccc3)c2)C1=O,8,4%,-26,-14%,2%
CCOc1ccc(N2Nc3n[nH]c(N)c3N2)cc1,25*,-6%,50*,16%,-16%
COc1cccc(Cn2c(=O)c(C)nc3cnc(OC)nc32)c1,nt,1%,nt,nt,nt
O=C(Cn1ccsc1=NC(=O)c1ccco1)c1ccccc1,24*,6%,32,-2%,5%
COc1ccc(Cl)cc1C(=O)n1cnc2ccccc21,-3,-14%,nt,-2%,1%
Cc1ccc2nc(N3C(=O)C(O)=C(C(=O)c4ccco4)C3c3ccc(C)o3)sc2c1 (stereo not drawn),31*,-8%,80*,21%,1%
COc1ccccc1NS(=O)(=O)c1cc2c(cc1C)NC(=O)CO2,-1,-8%,1,17%,-2%
O=C(CCN1C(=O)c2ccccc2C1=O)N1CCC(c2ccccc2)C1 (stereo not drawn),21*,5%,123,-32%,-12%
O=C(O)c1ccc(NS(=O)(=O)c2ccc(Cl)c(C(=O)Nc3ccccc3[N+](=O)[O-])c2)cc1,1,16%,-13,11%,-1%
CC(=O)c1ccc(NC(=O)CSc2cn[nH]n2)cc1,-1,1%,31,2%,0%
CCn1cc(C(=O)NCCc2ccc(OC)c(OC)c2)c(=O)c2cc(S(=O)(=O)N3CCOCC3)ccc21,-1,-11%,13,-2%,12%
Cc1cccc(OCCCC(=O)Nc2ccc(N(C)C)cc2)c1,84*,-6%,122*,15%,0%
COC(=O)c1ccc(C(NC(=O)OCc2ccccc2)/C(C)=C/[C@@H](C)C(=O)NCc2nc3ccccc3s2)cc1 (stereo partly drawn),nt,0%,nt,nt,nt
Cc1csc(NC(=O)CCNC(=O)c2ccccc2Cl)n1,13,2%,31,nt,-8%
CCOc1cc(/C=C(\C#N)C(=O)Nc2ccc(S(N)(=O)=O)cc2)ccc1OCCN1CCOCC1,-1,-2%,-6,4%,-1%
CCc1ccc(NC(=O)NCc2ccccn2)cc1,43*,3%,46*,?,4%
COCCn1c(C)cc(C(=O)CN2CCCCC2)c1C,13,1%,20,nt,0%
O=C(Nc1cccc(O)c1)c1ccc(C(F)(F)F)cc1,30*,-19%,69*,-3%,-20%
CCOC(=O)c1ccc(NC(=O)C2CCN(S(=O)(=O)CC)CC2)cc1,-1,0%,-5,1%,1%
CCOc1ccc(NC(=O)CC(Cc2cc(C)cc(C)c2)C(=O)O)cc1 (stereo not drawn),-9,4%,-7,8%,0%
CCOC(=O)CCc1c(C)c2ccc(OCC(=O)OC(C)C)cc2oc1=O,34*,-2%,+,-49%,5%
Brc1ccccc1OCCCCCN1CCOCC1,29*,?,135*,nt,-9%
CC(=O)c1cccc(OCc2cc(C(=O)N(C)CCC3CCOCC3)no2)c1,42*,8%,68*,?,0%
COCCCNc1ncnc2ccc(C)cc12,15*,0%,39*,7%,0%
CCOC(=O)c1ccc(-c2c(C)cc3oc(=O)cc(-c4ccccc4)c3c2C)cc1,32*,9%,i,nt,nt
O=C(N/N=C/c1cccc(Br)c1)c1ccc(Br)cc1,22*,-5%,33,nt,4%
COc1ccc(C(=O)NC(C)c2nnc(SCC(=O)NC3CCCC3)n2C)cc1 (stereo not drawn),-6,9%,6,-1%,4%
